In PubChem BioAssay AID2391 (Southern Research Specialized Biocontainment Screening …, 2010):
The whole screen tested about 310,000 compounds, of which about 410 (0.13%) were called active. Inconclusive results (about 2%) are left out. How the calls were made is not given here. The list is a sample of the results. Entries with a potency or affinity are not part of this list.

assay: RSV antiviral activity via CPE protection, HEp-2 cells, primary 10 µM value included (AID 2391); details: RSV-induced CPE inhibition, at 10 µM, active compounds read high

CPE inhibition, inactive:
O=C(NNC1=NS(=O)(=O)c2ccccc21)c1ccccc1Cl 1.71%
CC(CC(=O)NC1CCCCC1)S(=O)(=O)c1ccc2c(c1)CCN2C(=O)C1CC1 (stereo not drawn) 0.99%
CCC(=O)Nc1ccc(C(=O)CSc2nnc(-c3cccnc3)o2)cc1 -0.13%
COc1cc([N+](=O)[O-])ccc1NC(=O)CSc1ccccn1 4.53%
O=C(Nc1ccc(O)c2c(=O)cc(-c3ccccc3Cl)oc12)c1cccc(Cl)c1 -0.66%
CSc1cc(-c2ccc(Cl)cc2)c(C(=O)NN)s1 0.87%
COC(=O)c1nc(N)sc1C 1.76%
COc1ccc(S(=O)(=O)N2CC(C(=O)O)Oc3ccc(CC(=O)O)cc32)cc1 (stereo not drawn) 1.19%
O=C(Nc1ccc(N2CCOCC2)c(Cl)c1)c1cccnc1 4.29%
O=C(Nc1ccc(N2CCCC2)c(Cl)c1)c1cccnc1 5.52%
O=C(CSc1nnc2ccccn12)NC(=O)NC1CCCC1 0.11%
COc1cccc(OC)c1C(=O)Nc1ccc(C)cc1C(=O)c1ccccc1 6.46%
Cc1nc(CCNS(=O)(=O)c2cccnc2)cs1 -0.89%
COc1ccc(NC(=O)c2cn(-c3ccccc3)nc2-c2cc3ccccc3o2)cc1 14.1%
O=C(Nc1ccc([N+](=O)[O-])cc1)c1cn(-c2ccccc2)nc1-c1cc2ccccc2o1 0.46%
COc1cc(C=O)ccc1OCc1cccc(Br)c1 1.17%
CC(=O)Nc1cccc(NC(=O)c2cccc(S(=O)(=O)N3CCN(Cc4ccccc4)CC3)c2)c1 1.07%
O=C(Nc1ccc2c(c1)OCO2)[C@@H]1[C@@H]2C(=O)N(C3CCCCC3)C(=O)[C@@H]2C2c3ccccc3C=CN21 (stereo partly drawn) 2.62%
COc1ccc(C(C[N+](=O)[O-])c2c(-c3ccccc3)cc3ccccn23)cc1 (stereo not drawn) 7.08%
COc1ccc(C(C[N+](=O)[O-])c2c(C)cc3ccccn23)c(OC)c1 (stereo not drawn) 3.91%
COC(=O)CSc1nc2ccc(NC(=O)CSc3nnnn3Cc3ccccc3)cc2s1 1.43%
COc1ccccc1OCCOCCOc1c(C)cc(C)cc1Br 1.97%
COc1ccccc1CNC(=O)c1oc2ccccc2c1C 1.89%
COc1ccccc1CNC(=O)c1cc2c(=O)[nH]c3ccccc3c2n1C 16.5%
CCOc1ccccc1CNC(=O)c1cn(C)c(=O)c2c1c1ccccc1n2C 6.47%
CCOc1ccccc1CNC(=O)Cn1c(=O)oc2ccccc21 -0.15%
CCOc1ccccc1CNC(=O)c1c([N+](=O)[O-])c(C)nn1C 0.22%
CCOc1ccccc1CNC(=O)c1cc2occc2n1C 2.63%
